Data published in PubChem BioAssay AID1159580 (chemical genetic matrix, 2015).
Screen size: about 5,500 compounds; about 2,000 (36%) were called active. Inconclusive results (about 18%) are left out. Rule as the data show it: active = normalized growth mostly below about 0.91 (no sharp cut-off); inconclusive = no clear call, values can overlap the other calls; inactive = mostly above about 0.92. Some of the results follow.

Assay: chemical genetic growth profiling, strain panel (AID 1159580);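 also: tested at 20 µM; growth read once vehicle control cultures reached saturation at 30 °C; 1 = growth at the plate median or of vehicle wells; lower values mean less growth of the strain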
Conditions: S. cerevisiae deletion strains, growth OD

Measured: normalized growth

CC(=O)NCCCCCC(=O)O
inactive: locus YAL013W, strain DEP1, active compounds read low 1.01 | locus YAL021C, strain ccr4, active compounds read low 1.01 | locus YAL026C, strain drs2, active compounds read low 0.978 | locus YAL030W, strain snc1, active compounds read low 0.99 | locus YBL061C, strain skt5, active compounds read low 0.99 | locus YBR009C, strain hhf1, active compounds read low 0.979 | locus YBR021W, strain FUR4, active compounds read low 1.02 | locus YBR023C, strain chs3, active compounds read low 0.984 | locus YBR171W, strain sec66, active compounds read low 0.999 | locus YBR229C, strain ROT2, active compounds read low 1.01 | locus YBR231C, strain swc5, active compounds read low 0.998 | locus YBR279W, strain paf1, active compounds read low 0.998 | locus YCL011C, strain gbp2, active compounds read low 0.968 | locus YCL016C, strain dcc1, active compounds read low 1 | locus YCL029C, strain bik1, active compounds read low 0.988 | locus YCL061C, strain MRC1, active compounds read low 1 | locus YCL069W, strain vba3, active compounds read low 0.979 | locus YCR088W, strain abp1, active compounds read low 0.99 | locus YDL005C, strain med2, active compounds read low 0.984 | locus YDL035C, strain GPR1, active compounds read low 1.02 | locus YDL040C, strain nat1, active compounds read low 0.995 | locus YDL074C, strain BRE1, active compounds read low 1.04 | locus YDL101C, strain DUN1, active compounds read low 1.02 | locus YDL134C, strain PPH21, active compounds read low 1 | locus YDL185W, strain tfp1, active compounds read low 0.985 | locus YDL192W, strain arf1, active compounds read low 0.988 | locus YDR001C, strain nth1, active compounds read low 0.987 | locus YDR069C, strain doa4, active compounds read low 0.993 | locus YDR101C, strain arx1, active compounds read low 0.986 | locus YDR137W, strain rgp1, active compounds read low 1.01 | locus YDR159W, strain sac3, active compounds read low 0.976 | locus YDR162C, strain NBP2, active compounds read low 1.01 | locus YDR195W, strain ref2 0.982 | locus YDR297W, strain sur2, active compounds read low 0.993 | locus YDR318W, strain mcm21, active compounds read low 0.992 | locus YDR334W, strain swr1, active compounds read low 0.979 | locus YDR335W, strain msn5, active compounds read low 1 | locus YDR388W, active compounds read low 0.97 | locus YDR392W, strain spt3, active compounds read low 0.891 | locus YDR502C, strain sam2, active compounds read low 0.98 | locus YEL003W, strain gim4, active compounds read low 0.969 | locus YEL037C, strain rad23, active compounds read low 0.972 | locus YEL061C, strain CIN8 (second series), active compounds read low 0.977 | locus YEL061C, strain CIN8, active compounds read low 1.01 | locus YER015W, strain faa2, active compounds read low 1 | locus YER016W, strain bim1, active compounds read low 0.997 | locus YER110C, active compounds read low 0.986 | locus YER111C, strain swi4, active compounds read low 0.967 | locus YER155C, strain BEM2 (second series), active compounds read low 1.01 | locus YER155C, strain BEM2, active compounds read low 1.01 | locus YER167W, strain BCK2, active compounds read low 1 | locus YFR010W, strain ubp6, active compounds read low 0.983 | locus YGL078C, strain dbp3, active compounds read low 0.974 | locus YGL086W, strain mad1, active compounds read low 1 | locus YGL167C, strain pmr1, active compounds read low 0.969 | locus YGL173C, strain kem1, active compounds read low 0.99 | locus YGL227W, strain vid30, active compounds read low 0.97 | locus YGL240W, strain doc1, active compounds read low 0.993 | locus YGL248W, strain PDE1, active compounds read low 1.03 | locus YGL253W, strain hxk2, active compounds read low 0.991 | locus YGR135W, strain pre9, active compounds read low 0.979 | locus YGR229C, strain SMI1, active compounds read low 1.01 | locus YGR252W, strain gcn5, active compounds read low 0.954 | locus YHR013C, strain ard1, active compounds read low 0.946 | locus YHR027C, strain rpn1, active compounds read low 1.01 | locus YHR030C, strain SLT2, active compounds read low 1.01 | locus YHR079C, strain IRE1 (second series), active compounds read low 0.992 | locus YHR094C, strain hxt1, active compounds read low 0.984 | locus YHR129C, strain ARP1, active compounds read low 1.01 | locus YHR142W, strain chs7, active compounds read low 1.02 | locus YHR200W, strain rpn10, active compounds read low 0.994 | locus YIL066C, strain RNR3, active compounds read low 1.03 | locus YIL073C, strain SPO22, active compounds read low 0.979 | locus YIL125W, strain kgd1, active compounds read low 0.981 | locus YIR030C, strain dcg1, active compounds read low 0.998 | locus YJL092W, strain hpr5, active compounds read low 0.99 | locus YJL095W, strain BCK1 (second series), active compounds read low 1.01 | locus YJL095W, strain BCK1, active compounds read low 1.03 | locus YJL115W, strain asf1, active compounds read low 0.98 | locus YJL129C, strain trk1, active compounds read low 1 | locus YJL134W, strain LCB3, active compounds read low 1.01 | locus YJL154C, strain vps35, active compounds read low 0.978 | locus YJL164C, strain tpk1, active compounds read low 1.02 | locus YJL166W, strain qcr8, active compounds read low 1.01 | locus YJL168C, strain set2, active compounds read low 0.986 | locus YJL187C, strain SWE1 (second series), active compounds read low 1.03
